# Bioassay records: PubChem, several laboratories
# TWEAK-Fn14 inh = TWEAK-Fn14 signaling inhibition; TWEAK-stimulated Fn14 reporter cells, luciferase luminescence, 8 h; inhibition, % at 10 µM; AID 1159606; actives 2% (n = 360,000); in the data active means inhibition above about 50%
# HSP90 refold inh = blocks HSP90-mediated luciferase refolding in reticulocyte lysate. inhibition, % at 5.6 µM. Rabbit reticulocyte lysate, luciferase refolding luminescence, 3 h. actives 0.91% (n = 290,000);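 active means inhibition above the screen-wide mean plus 3 SD, computed separately per campaign, cut at about 16% in these data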;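 further: 0% = DMSO wells and 100% = 60 µM geldanamycin wells; inhibitors lower the luminescence because luciferase stays unfolded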
# TROY signal inh = inhibitors of TROY-dependent NF-kB signaling; Q293 LMP1-TROYcd NF-kB luciferase reporter, 4 h; actives 0.98% (n = 360,000); inhibition, % at 10 µM;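 active means compounds whose plate-normalised and pattern-corrected inhibition of the luciferase reporter signal at the single screening dose is 50% or more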
# aSyn UTR inh = 5' untranslated region of α-synuclein, MLPCN primary screen. alpha-synuclein 5'UTR reporter, inhibitor activity. inhibition, % (tested at 7.5 µM). actives 0.82% (n = 300,000); in the data active means inhibition above about 60%; inconclusive means no clear call, values can overlap the other calls;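 further: H4 neuroglioblastoma cells stably carrying SNCA 5'UTR luciferase fusion; 0% = DMSO wells and 100% = positive control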
# HIF-2a block = blocks HIF-2a reporter activity; 786-0 RCC cells HIF-2a reporter, luciferase luminescence, overnight; inhibition, % at 18.8 µM; actives 0.72% (n = 360,000);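 active means inhibition of the luminescence signal of 40% or more relative to plate controls, in a single-dose primary screen at 18.75 µM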
# TRAIL sens C8 = sensitizes caspase-8 expressing cells to TRAIL; AID 624354; inhibition (viability loss, TRAIL sensitization), % at 10 µM; actives 1% (n = 360,000); NB7+C8 cells + TRAIL, ATPlite viability luminescence;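 active means compounds causing at least 50% loss of cell viability in the single-dose screen, relative to plate controls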
# Active calls of the source: *; ? = inconclusive; . = no result shown. Rows were chosen to be rich in hits. Some 3.9% of all compounds tested hit in one or more screens of this group.
SMILES,TWEAK-Fn14 inh,HSP90 refold inh,TROY signal inh,aSyn UTR inh,HIF-2a block,TRAIL sens C8
COc1cc2ncnc(Nc3cccc(Cl)c3)c2cc1OC,.,3.0,.,.,.,.
Cc1cc(-c2nnc(SCC(=O)Nc3nc(-c4ccc(Cl)cc4)cs3)o2)no1,83.4*,-0.1,8.0,-7.1,2.4,-13.6
Cc1cccc(NC(=S)NNC(=O)c2ccc3c(c2)OCO3)c1,-6.9,-2.8,-63.6,-211.5,-187.6,50.4*
CCOC(=O)[C@]12CCCC=C1N(Cc1ccc(Cl)cc1Cl)C(=O)[C@H](CC(=O)NCCC(C)C)C2,16.4,.,1.6,.,-18.0,9.3
CCCCCN(C(=O)CCC(=O)OCC(=O)NCCc1ccccc1)c1c(N)n(CCCC)c(=O)[nH]c1=O,9.2,.,-1.2,.,4.2,-8.4
O=C(Nc1ccc(F)cc1)C(c1cccc(F)c1)N1CCN(c2ccncc2)CC1 (configuration not stated),.,.,.,.,-22.0,3.4
COc1ccc(-c2ccc3c(c2)S(=O)(=O)c2cccc(C(=O)N4CCN(c5ccc(Cl)cn5)CC4)c2C3=O)cc1OC,33.2,.,20.3,.,2.1,12.5
CCc1nc2ccc(C(=O)N(C)Cc3ccco3)cn2c1N(C)CCCc1ccccc1,1.5,.,8.1,.,14.2,1.7
CCc1ccc(-c2ccc(SCC(=O)NCC3CCCO3)nn2)cc1 (configuration not stated),-21.7,4.2,-26.3,-94.5,-181.7,59.0*
COc1ccccc1C/C(N)=N/OC(=O)c1cccc([N+](=O)[O-])c1,-30.1,-0.5,-21.2,-4.1,2.8,75.7*
Nc1[nH]c(N=NC(=O)c2ccccc2)c2ccccc12,12.1,7.2,0.5,-35.5,-48.6,-1.1
CN(Cc1ccc(Cl)c(Cl)c1)C(C(=O)NCc1ccccc1)c1ccco1 (configuration not stated),.,.,.,.,-6.5,8.7
CCCCNC1C(CC)C(CCC)C(C#N)(C#N)C1(C#N)C#N (configuration not stated),55.6*,4.6,17.0,6.7,16.8,2.2
O=C(OCc1ccccc1)N1CCC2CC1c1ccc(/C=C/CCCCl)cc12 (configuration not stated),-12.1,.,-21.4,.,-164.4,21.4
CN=c1scc(C)n1/N=C/c1ccc2c(c1)OCO2,52.6*,10.9,-55.3,34.5,-73.6,60.8*
C[C@H](CO)N1C[C@H](C)[C@@H](CN(C)S(=O)(=O)c2ccc3c(c2)OCCCO3)OCc2cn(nn2)CCCC1=O,-11.8,.,-4.7,.,1.3,0.6
COc1ccc(-c2cc3nc[nH]c(=O)c3s2)cc1,32.7,5.6,-42.5,-31.5,-149.7,60.7*
COCCN(Cc1cc2cc3c(cc2nc1Cl)OCO3)C(C)=O,-2.7,2.1,1.4,7.5,18.0,-4.1
CCOC(=O)c1cc(NC(=O)NC2CCCCC2)c(C)nc1C,109.3*,0.7,4.2,-6.6,9.9,2.6
OC(c1ccc(F)c(F)c1)c1nc(-c2cccc3cccnc23)cs1 (configuration not stated),-32.0,.,-17.5,.,-102.7,-8.9
Cc1ccc(Cc2cnc(NC(=O)c3cccs3)s2)cc1,17.9,3.5,-5.3,-91.2,-208.0,25.1
COc1cccc(C(=O)C(CCC#N)c2ccccc2)c1 (configuration not stated),3.6,.,-2.9,.,13.0,3.1
Cc1c(C(=O)NCc2ccc(C(F)(F)F)cc2)sc(=O)n1Cc1ccc(S(=O)(=O)N(C)C)cc1,56.8*,.,32.1,.,3.7,8.9
CCNC(=O)C1(C)CCCN(Cc2cc(-c3ccccc3)n(C)n2)C1 (configuration not stated),-14.5,.,5.8,.,13.7,13.1
CCC1Cc2[nH][nH]c(=O)c2C(CC)O1 (configuration not stated),14.9,.,-13.9,.,5.8,0.8
SMILES,TWEAK-Fn14 inh,HSP90 refold inh,TROY signal inh,aSyn UTR inh,HIF-2a block,TRAIL sens C8
O=[N+]([O-])c1ccc(N2CCN(C(=S)NCc3ccc(Cl)cc3)CC2)cc1,64.3*,-4.3,36.0,35.8,4.2,19.5
CO/N=C/c1ccc(Oc2ccc([N+](=O)[O-])cc2[N+](=O)[O-])c(OC)c1,12.1,-0.8,1.4,9.4,-3.0,14.4
CCCCn1c(N)c(N(C)C(=O)c2c(C)nn(-c3ccccc3)c2C)c(=O)[nH]c1=O,8.8,.,9.8,.,-0.6,9.5
O=C(CSc1nc2ccccc2c(=O)[nH]1)Nc1ccc([N+](=O)[O-])cc1,-7.9,.,7.7,.,16.5,60.9*
CCOC(=O)c1ccccc1NS(=O)(=O)c1ccc(OCC)cc1,18.2,-6.6,2.5,-14.0,7.0,6.1
O=C(COc1ccc(Cl)cc1Cl)NC(=S)N1CCCc2ccccc21,57.8*,2.2,9.8,-19.4,-106.1,-28.6
Cc1ccc(C(=O)Nc2ncc(Cc3ccccc3)s2)o1,65.8*,11.7,-5.3,-18.3,-153.4,57.2*
COc1cccc(N2CCN(c3ncnc4c3cnn4-c3ccc(C)cc3C)CC2)c1,106.2*,-2.0,80.4*,-26.4,-121.7,92.8*
CCOc1ccc(N(CC(=O)Nc2c(C)cccc2C)S(=O)(=O)c2c(C)[nH]c(=O)[nH]c2=O)cc1,80.0*,2.3,11.7,5.1,12.6,-7.4
Cc1ccc2c(c1)C1CN(C)CCC1N2C(=O)c1cccc(S(=O)(=O)N(C)C)c1 (configuration not stated),2.2,1.7,66.9*,5.0,7.6,1.6
OCCN1CCN(CC(O)COc2ccc(Cl)cc2)CC1 (configuration not stated),6.5,-2.1,-3.0,12.8,13.8,-2.1
CCOc1cc(N2CCOCC2)c(OCC)cc1NC(=O)CN1C(=O)NC(CC)(c2ccc(F)cc2)C1=O (configuration not stated),-4.9,.,7.0,.,10.7,0.8
O=c1c(C=NCCCO)c(-c2ccccc2)[nH]n1-c1nc2ccccc2s1,77.2*,7.3,33.9,?,19.3,5.8
O=C(Cc1c(Cl)cccc1Cl)N1CCN(S(=O)(=O)c2cccs2)CC1,-4.5,.,1.7,.,2.9,3.5
CCCN1CCN(CCCNC(=O)CN2C(=O)COc3ccc(C(C)(C)C)cc32)CC1,-26.2,.,0.7,.,1.5,-2.8
O=C(NCCc1c[nH]c2ccccc12)OCCCCOC(=O)NCCc1c[nH]c2ccccc12,74.2*,.,70.8*,10.3,4.7,20.5
Cc1cccc(/C=C2/Sc3ccc(C(=O)NCCCN4CCOCC4)cc3NC2=O)c1,-14.2,-0.1,22.9,-68.8,12.6,13.0
OCCN1CCN(CC(O)COc2ccc(C34CC5CC(CC(C5)C3)C4)cc2)CC1 (configuration not stated),-129.0,3.7,-50.5,84.9*,7.2,-8.8
CCC1=C(Nc2ccccc2)COC1=O,4.8,.,-12.6,.,11.3,-17.3
CCc1ccccc1CC1CN(Cc2ccccc2)Cc2ccccc2N1c1ccc(OC)cc1 (configuration not stated),.,.,.,.,0.2,3.6
COC(=O)c1ccc2cc(C)cc(C)c2n1,-19.6,.,-20.8,.,-15.1,-22.9
Cc1ccc2c(c1)sc1nc(=O)n(-c3ccc(Cl)c(Cl)c3)c(=O)n12,55.0*,-0.2,43.0,.,-5.8,5.3
O=c1[nH]c2cnn(-c3ccccc3)c2c(=O)n1O,5.6,.,-5.4,.,5.3,-8.2
O=C(CCN1C(=O)c2ccccc2C1=O)c1ccccc1,-13.9,.,-69.8,.,-76.6,-15.8
Clc1ccccc1C1=Nn2c(nnc2-c2ccncc2)SC1,63.9*,-2.0,48.6,13.4,1.6,-4.1
Cc1ccc(Cn2c(O)c(N=NC(=S)Nc3ccccc3F)c3cc(S(=O)(=O)N4CCOCC4)ccc32)cc1,21.2,11.9,-11.9,66.2*,10.7,10.4
